Out of some 340,000 compounds screened, about 2,300 (0.68%) were called active. Rule as the data show it: active = growth rescue above about 28% (passing the limit was not always enough); inconclusive = no clear call, values can overlap the other calls. Only a selection was taken, and actives are over-represented in it overall.
Assay: rescue of yeast from PfHsp40 toxicity, primary screen, S. cerevisiae, ATP luminescence (AID 504582);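 also: yeast W303a lacking pdr1 and pdr3 grown in galactose medium; growth measured after three days at 30 °C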
Conditions: S. cerevisiae expressing PfHsp40, growth rescue, at 12.5 µM, hits give high values

SMILES | growth rescue
O=c1oc2ccccc2cc1-c1cn(-c2ccccc2)c(=S)[nH]1 | 2.32% (inactive)
CC12CCC(=O)N1C(C(=O)NCCN1C(=O)S/C(=C\c3ccccc3F)C1=O)CS2 (stereo not given) | -1.34% (inactive)
COc1ccc(-n2cnc3cc(C(=O)NC4CCCC4)ccc32)cc1 | 3.16% (inactive)
CC(=O)c1ccc(OCC(O)CN2CCN(S(=O)(=O)c3cccc(Br)c3)CC2)cc1 (stereo not given) | 26.4% (active)
CCCc1ccc(OCC(=O)NNC(=S)NC(=O)c2ccco2)cc1 | 58% (active)
O=C(COc1ccccc1F)Nc1nc(-c2ccccn2)cs1 | 398% (active)
COc1cccc(CNC(=O)C2CCCN(S(=O)(=O)N3CC(C)CC(C)C3)C2)c1 (stereo not given) | 0.206% (inactive)
CCOc1ccc(C(CC(=O)O)NC(=O)Cc2ccccc2)cc1OC (stereo not given) | -0.249% (inactive)
O=C1c2ccccc2C2=Nc3ccccc3SC(c3ccccc3F)C12 (stereo not given) | 152% (active)
Cc1ccccc1-c1n[nH]c(=S)n1/N=C/c1ccc(-c2ccccc2Br)o1 | 0.454% (inactive)
Cc1ccc(C(=O)OC2CCCN(C)C2)cc1 (stereo not given) | -1.37% (inactive)
C#CCNc1nc(C(C)C)nc2c1nnn2Cc1ccccc1F | -0.851% (inactive)
CCc1ccc(NC(=O)N[C@H](C(=O)O)C(C)CC)cc1 (stereo not given in full) | -0.138% (inactive)
N#CCc1ccc(NC(=O)c2ccccc2C(=O)Nc2ccc(CC#N)cc2)cc1 | -0.068% (inactive)
Cc1cc(C(=O)NCCc2ccc(Cl)cc2)n(-c2ccccc2)n1 | 0.0165% (inactive)
C#CCOCCOCCOCCNc1nc(N2CCN(C(=O)CCCCCCCCCCNC(=O)[C@H]([C@@H](C)CC)n3cc(CCCCN=C(N)N)nn3)CC2)nc(N2CCN(C(=O)CCCCCCCCCCNC(=O)[C@H](CO)n3cc(CCCSC)nn3)CC2)n1 | 29.5% (active)
O=C(CNC(=O)c1ccc(-c2ccccc2)cc1)OCc1ccc(Cl)cc1 | -0.241% (inactive)
COc1ccc(NCc2nnc(SCc3ccccc3)n2-c2ccc(OC)cc2)cc1 | -1.36% (inactive)
Cc1ccc(-c2nn(-c3ccccc3)cc2C(=O)NC2CCC(O)CC2)cc1 (stereo not given) | -0.972% (inactive)
O=C1C(C=NCC2CCCO2)=C(O)c2ccccc21 (stereo not given) | 0.444% (inactive)

SMILES | growth rescue
COc1ccc(C2Nc3ccccc3C(=O)N2c2ccc(Cl)cc2)cc1Cn1cc([N+](=O)[O-])cn1 (stereo not given) | 0.089% (inactive)
COc1ccc(CNC(=O)COC(=O)C2=Cc3ccccc3OC2)cc1 | 0.075% (inactive)
COc1ccc(OC)c(NC(=O)c2ccc3c(c2)C(=O)N(c2ccc(OC(C)=O)cc2)C3=O)c1 | -0.414% (inactive)
CCCNC(=O)CCc1c(C)nc2c(c(C)nn2-c2ccc(C)cc2)c1C | 1.12% (inactive)
CCOC(=O)c1csc(CCNC(=O)c2oc3c(Cl)cc(C)cc3c2C)n1 | -0.607% (inactive)
CC1(C)CN(c2ccc(-c3ccnc4ncnn34)cc2)C1=O | -1.84% (inactive)
COCCCNS(=O)(=O)c1cccc(S(=O)(=O)c2cccc(S(=O)(=O)NCCCOC)c2)c1 | -1.18% (inactive)
COc1ccc(C(=O)NC(=S)NNC(=O)c2c(-c3ccccc3)noc2C)cc1 | 42.1% (active)
Cc1c(NC(=O)CSc2cccc3cccnc23)c(=O)n(-c2ccccc2)n1C | 5.35% (inactive)
Cc1cccc(-c2nc(Nc3ccc(O)cc3)c3ccccc3n2)c1 | 101% (active)
OC(COc1ccc(F)cc1Cl)CN1CCc2ccccc2C1 (stereo not given) | 0.0845% (inactive)
CC(=O)N1N=C(c2ccncc2)OC1(Cc1ccccc1)Cc1ccccc1 | -0.493% (inactive)
CC(C)NC(=O)N1CCN(c2ccncc2S(=O)(=O)N2CCCCC2)CC1 | -0.643% (inactive)
Cn1c(CC2Sc3ccccc3NC2=O)nnc1SCC(=O)c1ccc(Cl)cc1 (stereo not given) | -0.256% (inactive)
COc1ccc(Oc2cn[nH]c2-c2ccc(OC)cc2O)cc1 | 10.8% (inactive)
COc1cc(C#Cc2ccc3cc(CCCO)oc(=O)c3c2)cc(OC)c1 | 45.9% (active)
CCOC(=O)C(C)Oc1cccc2c(=O)n(CC(=O)N3CCc4ccccc43)ccc12 (stereo not given) | 92.2% (active)
O=C(NCCC1=CCCCC1)c1ccc(-n2cncn2)cc1 | 0.575% (inactive)
CN(C)CCOC(=O)C(c1ccccc1)C1(O)CCCC1 (stereo not given) | 0.536% (inactive)
CCOc1ccccc1NC(=O)C1CCCN(S(=O)(=O)c2ccccc2)C1 (stereo not given) | 0.502% (inactive)

SMILES | growth rescue
CC1=CC(C)(C)N(C(=O)CSc2nccn2C)c2cc(C)ccc21 | -0.0285% (inactive)
COc1ccc2c(c1)OC(O)(C(F)(F)C(F)F)CC2=O (stereo not given) | 0.213% (inactive)
CCOc1ccc(-c2nc(N)ncc2-c2ccccc2OC)c(O)c1 | 1.96% (inactive)
Cc1cccc(NC(=O)Nc2cccc(Oc3c(F)c(F)c(F)c(F)c3F)c2)c1 | -0.315% (inactive)
CCN(CC)C(=O)C1CCC(C)(C(=O)O)C1(C)C (stereo not given) | 1.46% (inactive)
Cc1ccc(Cc2cncc(O)c2)cc1S(=O)(=O)O | -2.67% (inactive)
O=C(OCC(=O)c1c[nH]c2ccccc12)c1cccc(O)c1 | -0.5% (inactive)
O=C1NC2(CCCCCC2)C(=O)N1CCS(=O)(=O)Oc1ccccc1 | 0.283% (inactive)
COc1ccc(N2C(=O)/C(=C\c3ccco3)N=C2SCC(N)=O)cc1Cl | -0.407% (inactive)
COc1ccc(N2CCN(C(=O)CNC(=O)c3ccc(Br)o3)CC2)cc1 | 0.176% (inactive)
COc1ccc2[nH]c(C(=O)N3CCN(C)CC3)c(C)c2c1 | -0.899% (inactive)
CCOc1ccccc1N(CC(=O)NC1CCCCC1)C(=O)CCCC(=O)Nc1ccccn1 | 0.515% (inactive)
CC(C)CN(CC(C)C)C(=O)CN1c2cccc3cccc(c23)S1(=O)=O | 29.2% (active)
CCCC1OC23CCCCC2C(C#N)(C#N)C1(C#N)C(=N)O3 (stereo not given) | -1.17% (inactive)
CCOc1ccccc1Oc1cn[nH]c1-c1ccc(OC)cc1O | 125% (active)
CCCCNC(=O)CSc1nccn1Cc1ccccc1 | 0.912% (inactive)
COc1ccc(C(=O)C2CCCN(C(=O)c3cc4nc(C)cc(C)n4n3)C2)cc1F (stereo not given) | -1.21% (inactive)
O=C(CN1CCCC1)Nc1sc2c(c1C(=O)Nc1ccccc1)CCCC2 | 0.179% (inactive)
O=C(N/N=C/c1ccc(Cl)c(Cl)c1)c1ccc2nc[nH]c2c1 | 0.517% (inactive)
CCCCNc1nc2c(c(=O)n(C)c(=O)n2C)n1Cc1cccc(OC)c1 | 0.511% (inactive)
